SMILES strings stand for the structures. Calls of active or inactive are those of the source. Rule for the calls: active = hit-call score of the fitted dose curve at least 0.9, where 1 is the maximum; inactive = score below 0.9.

Assay [1] can be described thus: ATG_E_Box_CIS: Attagene CIS-FACTORIAL HepG2 Assay for human Enhancer Box (E-box) (AID 2282936). To be noted: HepG2 E-box cis-reporter transcription, actives raise or lower the signal. Put shortly: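 DMSO served as negative control and baseline for bidirectional fitting. Human hepatoma HepG2 cells, transiently transfected with cis-reporter constructs, were dosed 24 h; reporter mRNA read by RT-PCR and capillary electrophoresis.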

Assay [2] is described as follows: ATG_M_61_CIS: Attagene CIS-FACTORIAL HepG2 Assay for M61 Transcription Factor (Internal Marker) (AID 2282937). The settings on record: HepG2 Attagene CIS-FACTORIAL M61 internal marker reporter; actives raise or lower the signal. Put shortly: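 HepG2 cells transiently transfected with multiplexed cis-promoter reporter units reporting endogenous transcription factor activity, measured 24 h after dosing. Reporter mRNA quantified by RT-PCR and capillary electrophoresis; bidirectional fit against DMSO baseline.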

Assay [3] can be described thus: ATG_EGR_CIS: Attagene CIS-FACTORIAL HepG2 Assay for human Early Growth Response 1 (EGR1) (AID 2282938). The settings on record: HepG2 Attagene CIS-FACTORIAL EGR reporter mRNA; actives raise or lower the signal. Put shortly: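 HepG2 cells transiently transfected with cis-element-driven multiplexed reporter units, dosed for 24 h. EGR1-element reporter mRNA quantified by RT-PCR, 6-FAM labelling, HpaI digestion and capillary electrophoresis; bidirectional fit versus DMSO.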

Assay [4] can be described thus: ATG_M_19_CIS: Attagene CIS-FACTORIAL HepG2 Assay for M19 Transcription Factor (Internal Marker) (AID 2282939). The settings on record: HepG2 Attagene CIS-FACTORIAL M19 internal marker reporter; actives raise or lower the signal. Put shortly:
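Following a 24 h exposure, RNA from transfected HepG2 cells was reverse-transcribed, PCR-amplified with reporter-specific primers, end-labelled with 6-FAM and HpaI-digested before capillary separation. Values represent gain or loss versus DMSO.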

Assay [5] can be described thus: ATG_ERE_CIS: Attagene CIS-FACTORIAL HepG2 Assay for Estrogen Response Element (ERE) (AID 2282940). The settings on record: HepG2 ERE cis-reporter, Attagene RNA transcript; actives raise or lower the signal. Put shortly:
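HepG2, transient cis-reporter units, 24 h exposure. RNA isolated, oligo(dT) RT, reporter-specific PCR, FAM extension, HpaI cut, CE detection. Gain/loss-of-signal vs DMSO.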

A short description of assay [6]: ATG_Ets_CIS: Attagene CIS-FACTORIAL HepG2 Assay for human Erythroblast Transformation Specific (ETS) (AID 2282941). The settings on record: HepG2 ETS cis-reporter transcription, actives raise or lower the signal. Put shortly:
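HepG2 cells transfected with multiple cis-regulated reporter units measuring endogenous ETS-driven transcription, 24 h after dosing. Reporter mRNA quantified by RT-PCR with capillary electrophoresis; bidirectional fit relative to DMSO.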

For assay [7], the target named is Hepatocyte nuclear factor 3-beta (Homo sapiens) (UniProt Q9Y261). Description: ATG_FoxA2_CIS: Attagene CIS-FACTORIAL HepG2 Assay for human Forkhead box A2 (FOXA2) (AID 2282942). To be noted: HepG2 cis-reporter transcription factor activity, 24 h; actives raise or lower the signal. Put shortly:
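HepG2 transiently transfected with a multiplexed cis-promoter reporter library read endogenous FOXA2 activity. After 24 h compound exposure, reporter mRNA was quantified by RT-PCR, HpaI digestion and capillary electrophoresis. Bidirectional fit against DMSO.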

Assay [8] in a line: ATG_FoxO_CIS: Attagene CIS-FACTORIAL HepG2 Assay for human Forkhead box O (FoxO) (AID 2282943). The settings on record: HepG2 Attagene cis-reporter, FoxO element, mRNA; actives raise or lower the signal. Put shortly: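 Endogenous transcription factor activity read from multiplexed cis-promoter reporter transcripts in transiently transfected HepG2, 24 h after dosing. Reporter RNA measured via RT-PCR plus capillary electrophoresis of FAM-labeled products; gain or loss relative to DMSO.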

Assay [9] can be described thus: ATG_GATA_CIS: Attagene CIS-FACTORIAL HepG2 Assay for human GATA Binding Protein (AID 2282944). The settings on record: HepG2 GATA cis-element reporter, Attagene multiplex mRNA; actives raise or lower the signal. Put shortly: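 DMSO serves as negative control and baseline for bidirectional fitting of reporter mRNA changes. HepG2 cells bearing transiently transfected cis-promoter reporters were exposed 24 h; transcripts detected via RT-PCR and capillary electrophoresis.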

Assay [10] can be described thus: ATG_GLI_CIS: Attagene CIS-FACTORIAL HepG2 Assay for human Zinc Finger Protein GLI1 (AID 2282945). To be noted: HepG2, Attagene cis-factorial reporter mRNA, GLI element; actives raise or lower the signal. Put shortly:
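Bidirectional curve fits relative to DMSO, using reporter mRNA levels from RT-PCR plus capillary electrophoresis. Cells were HepG2 transiently carrying cis-regulated reporter constructs, harvested 24 h after dosing.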

The target of assay [11] is Bile acid receptor (Homo sapiens) (UniProt Q96RI1). The assay can be described thus: ATG_IR1_CIS: Attagene CIS-FACTORIAL HepG2 Assay for human Nuclear Receptor Subfamily 1 Group H Member 4 (NR1H4), IR1 submotif (AID 2282946). The settings on record: IR1 reporter transcription, actives raise or lower the signal. Put shortly: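 Cells (human HepG2) carry transiently transfected cis-promoter reporter transcription units. Compounds are incubated 24 h, total RNA is reverse-transcribed and amplified, and labelled fragments are resolved by capillary electrophoresis. Curves use DMSO as baseline.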
Sequence of Bile acid receptor (Homo sapiens) (Q96RI1 whole entry, looked up, the tested form may be a part): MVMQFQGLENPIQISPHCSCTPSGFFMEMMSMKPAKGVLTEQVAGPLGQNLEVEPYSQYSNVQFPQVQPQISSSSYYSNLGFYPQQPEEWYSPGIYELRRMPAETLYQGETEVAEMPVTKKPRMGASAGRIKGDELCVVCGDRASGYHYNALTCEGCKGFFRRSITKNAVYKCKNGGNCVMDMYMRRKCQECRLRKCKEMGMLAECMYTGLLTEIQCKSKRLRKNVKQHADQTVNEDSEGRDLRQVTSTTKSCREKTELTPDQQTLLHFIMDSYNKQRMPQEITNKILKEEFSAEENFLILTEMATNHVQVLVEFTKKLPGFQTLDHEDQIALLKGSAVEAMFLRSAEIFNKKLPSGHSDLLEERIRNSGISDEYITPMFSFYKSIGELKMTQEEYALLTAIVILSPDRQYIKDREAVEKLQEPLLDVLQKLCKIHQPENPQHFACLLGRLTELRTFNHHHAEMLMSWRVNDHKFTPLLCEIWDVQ

Assay [12] in a line: ATG_GRE_CIS: Attagene CIS-FACTORIAL HepG2 Assay for human Glucocorticoid Response Elements (GRE) (AID 2282947). The settings on record: HepG2 GRE cis-reporter, Attagene multiplex mRNA; actives raise or lower the signal. Put shortly: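 Assay uses human hepatoma HepG2 cells transfected with cis-promoter reporter units, exposed 24 h. mRNA from reporters detected by RT-PCR plus capillary electrophoresis; DMSO serves as negative control and baseline.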

Assay [13] in a line: ATG_ISRE_CIS: Attagene CIS-FACTORIAL HepG2 Assay for human Interferon Regulatory Factor 1 (IRF1) binding to an Interferon-Stimulated Response Element (ISRE) (AID 2282948). To be noted: HepG2 ISRE cis-reporter (Attagene), mRNA transcription readout; actives raise or lower the signal. Put shortly:
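Transiently transfected HepG2 cells carrying cis-element reporter units, dosed 24 hours. Reporter mRNA quantified by RT-PCR, fluorescent primer extension, HpaI digestion and capillary electrophoresis. Bidirectional fitting relative to DMSO.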

The nature of assay [14]: ATG_M_32_CIS: Attagene CIS-FACTORIAL HepG2 Assay for M32 Transcription Factor (Internal Marker) (AID 2282949).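 Note: background control marker of the multiplexed CIS panel rather than a real target.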 To be noted: HepG2 Attagene cis-factorial M32 reporter, mRNA; actives raise or lower the signal. Put shortly:
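Following 24 h chemical exposure of HepG2 cells transiently expressing cis-promoter reporter constructs, reporter transcript levels were determined by RT-PCR with fluorescent labelling and capillary electrophoresis, then fitted bidirectionally against DMSO.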

The nature of assay [15]: ATG_M_06_CIS: Attagene CIS-FACTORIAL HepG2 Assay for M06 Transcription Factor (Internal Marker) (AID 2282950). To be noted: HepG2 Attagene CIS-FACTORIAL M06 internal marker reporter; actives raise or lower the signal. Put shortly:
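Fluorescence-labelled RT-PCR products from cis-promoter reporter units, cut with HpaI and resolved by capillary electrophoresis, give the signal. Cells are human HepG2, dosed for 24 h. Serves as background control, fitted relative to DMSO.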

Assay [16] deals with Hypoxia-inducible factor 1-alpha (Homo sapiens) (UniProt Q16665). The assay can be described thus: ATG_HIF1a_CIS: Attagene CIS-FACTORIAL HepG2 Assay for human Hypoxia Inducible Factor 1 (HIF1A) (AID 2282951). To be noted: HepG2 Attagene cis-factorial HIF1a reporter transcription; actives raise or lower the signal. Put shortly: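 HepG2 cells transiently transfected with multiple cis-regulated reporter transcription units measure endogenous transcription factor activity. After 24 h exposure, reporter mRNA is quantified by RT-PCR with 6-FAM labelling, HpaI digestion and capillary electrophoresis. Bidirectional fitting against DMSO.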
Sequence of Hypoxia-inducible factor 1-alpha (Homo sapiens) (Q16665 whole entry, looked up): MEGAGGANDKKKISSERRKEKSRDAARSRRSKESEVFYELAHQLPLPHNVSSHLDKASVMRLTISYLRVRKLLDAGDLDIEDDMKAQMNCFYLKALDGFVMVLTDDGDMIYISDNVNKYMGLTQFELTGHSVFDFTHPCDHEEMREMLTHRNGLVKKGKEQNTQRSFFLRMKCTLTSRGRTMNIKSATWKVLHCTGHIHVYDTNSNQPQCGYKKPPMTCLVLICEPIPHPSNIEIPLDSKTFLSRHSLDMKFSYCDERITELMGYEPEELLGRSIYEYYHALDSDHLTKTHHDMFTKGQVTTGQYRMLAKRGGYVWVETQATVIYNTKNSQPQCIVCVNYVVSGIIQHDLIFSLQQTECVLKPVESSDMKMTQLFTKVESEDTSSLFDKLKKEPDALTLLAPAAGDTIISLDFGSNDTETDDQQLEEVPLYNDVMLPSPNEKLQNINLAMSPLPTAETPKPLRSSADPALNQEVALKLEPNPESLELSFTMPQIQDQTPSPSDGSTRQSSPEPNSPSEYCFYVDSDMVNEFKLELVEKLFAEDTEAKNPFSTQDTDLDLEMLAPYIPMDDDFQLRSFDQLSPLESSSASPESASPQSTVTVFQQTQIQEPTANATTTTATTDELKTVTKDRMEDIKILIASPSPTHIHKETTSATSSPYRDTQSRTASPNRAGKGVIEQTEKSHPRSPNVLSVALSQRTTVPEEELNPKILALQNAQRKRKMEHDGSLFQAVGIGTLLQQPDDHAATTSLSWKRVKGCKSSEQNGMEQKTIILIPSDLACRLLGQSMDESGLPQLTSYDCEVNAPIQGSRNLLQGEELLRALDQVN

The target of assay [17] is Hepatocyte nuclear factor 6 (Homo sapiens) (UniProt Q9UBC0). Description: ATG_HNF6_CIS: Attagene CIS-FACTORIAL HepG2 Assay for human Hepatocyte Nuclear Factor 6 (HNF6) (AID 2282952). The settings on record: HepG2 Attagene cis-factorial HNF6 reporter transcription; actives raise or lower the signal. Put shortly: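 HepG2 cells transiently transfected with cis-element-driven multiple reporter transcription units, dosed 24 h; reporter mRNA quantified by RT-PCR, FAM primer extension, HpaI digestion and capillary electrophoresis; bidirectional fit versus DMSO baseline.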
Sequence of Hepatocyte nuclear factor 6 (Homo sapiens) (Q9UBC0 whole entry, looked up): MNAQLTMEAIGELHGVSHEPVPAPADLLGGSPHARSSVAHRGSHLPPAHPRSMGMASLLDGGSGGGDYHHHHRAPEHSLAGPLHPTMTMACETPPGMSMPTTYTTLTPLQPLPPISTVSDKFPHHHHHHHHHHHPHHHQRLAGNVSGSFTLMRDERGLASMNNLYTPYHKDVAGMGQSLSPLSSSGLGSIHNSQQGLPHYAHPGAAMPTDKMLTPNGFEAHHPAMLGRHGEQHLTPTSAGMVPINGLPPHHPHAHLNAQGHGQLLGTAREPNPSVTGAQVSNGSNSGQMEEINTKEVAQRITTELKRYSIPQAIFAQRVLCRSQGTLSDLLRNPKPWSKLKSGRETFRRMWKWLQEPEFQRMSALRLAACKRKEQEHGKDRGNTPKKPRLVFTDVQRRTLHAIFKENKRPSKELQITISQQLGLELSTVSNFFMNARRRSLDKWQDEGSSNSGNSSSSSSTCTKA

Assay [18] concerns the target Heat shock factor protein 1 (Homo sapiens) (UniProt Q00613). Description: ATG_HSE_CIS: Attagene CIS-FACTORIAL HepG2 Assay for human Heat Shock Transcription Factor 1 (HSE) (AID 2282953). To be noted: HepG2 HSE cis-reporter, Attagene RNA transcription; actives raise or lower the signal. Put shortly: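 After a 24 h incubation with test chemical, transfected HepG2 cells were harvested for RNA; reporter transcripts were measured by RT-PCR and capillary electrophoresis. Values reflect gain or loss of signal relative to DMSO.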

Assay [19] in a line: ATG_MRE_CIS: Attagene CIS-FACTORIAL HepG2 Assay for human Metal Responsive Element (MRE) (AID 2282954). The settings on record: HepG2 MRE cis-reporter transcription, Attagene multiplex; actives raise or lower the signal. Put shortly: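 After a 24 h chemical exposure, transiently transfected HepG2 cells yield RNA whose reporter sequences are amplified, FAM-labelled and sized by capillary electrophoresis. Curves are fitted bidirectionally relative to DMSO.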

Assay [20] in a line: ATG_PBREM_CIS: Attagene CIS-FACTORIAL HepG2 Assay for human Phenobarbital-responsive Enhancer Module (PBREM) (AID 2282955). The settings on record: HepG2 PBREM cis-reporter, Attagene multiplexed transcription; actives raise or lower the signal. Put shortly:
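HepG2 cells transiently transfected with multiple cis-regulated reporter units measure endogenous transcription factor activity; 24 h compound exposure. Reporter mRNA quantified by RT-PCR, fluorescent labelling, HpaI digestion and capillary electrophoresis; bidirectional fit versus DMSO.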

Sequence of Heat shock factor protein 1 (Homo sapiens) (Q00613 whole entry, looked up): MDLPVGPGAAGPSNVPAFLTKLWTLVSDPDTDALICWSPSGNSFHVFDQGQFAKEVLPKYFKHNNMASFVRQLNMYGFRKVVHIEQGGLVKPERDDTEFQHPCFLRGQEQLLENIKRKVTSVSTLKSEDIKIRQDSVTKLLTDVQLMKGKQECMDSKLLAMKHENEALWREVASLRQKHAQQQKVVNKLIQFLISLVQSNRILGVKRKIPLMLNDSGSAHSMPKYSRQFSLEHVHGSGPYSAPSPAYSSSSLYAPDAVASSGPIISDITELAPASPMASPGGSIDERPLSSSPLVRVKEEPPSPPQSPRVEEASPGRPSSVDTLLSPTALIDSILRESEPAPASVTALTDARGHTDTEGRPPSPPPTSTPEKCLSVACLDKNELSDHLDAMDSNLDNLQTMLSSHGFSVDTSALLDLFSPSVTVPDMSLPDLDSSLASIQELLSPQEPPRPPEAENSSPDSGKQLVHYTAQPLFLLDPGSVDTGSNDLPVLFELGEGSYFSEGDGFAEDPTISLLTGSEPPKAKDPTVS
Sequence of Hepatocyte nuclear factor 3-beta (Homo sapiens) (Q9Y261 whole entry, looked up): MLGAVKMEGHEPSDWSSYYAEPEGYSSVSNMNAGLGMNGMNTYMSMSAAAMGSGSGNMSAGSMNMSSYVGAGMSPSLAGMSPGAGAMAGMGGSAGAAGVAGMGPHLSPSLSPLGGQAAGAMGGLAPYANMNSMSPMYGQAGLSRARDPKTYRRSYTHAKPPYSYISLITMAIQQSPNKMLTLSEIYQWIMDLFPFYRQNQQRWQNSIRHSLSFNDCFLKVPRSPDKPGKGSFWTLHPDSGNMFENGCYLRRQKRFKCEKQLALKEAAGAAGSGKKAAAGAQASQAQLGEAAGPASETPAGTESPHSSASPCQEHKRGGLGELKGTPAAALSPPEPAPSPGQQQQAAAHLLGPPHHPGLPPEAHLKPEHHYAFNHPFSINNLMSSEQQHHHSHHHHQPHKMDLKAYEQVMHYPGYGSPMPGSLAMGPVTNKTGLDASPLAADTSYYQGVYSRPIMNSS

Take `CCCCOCCOC(=O)COc1nc(Cl)c(Cl)cc1Cl`: the result in [1], in assay [2], in assay [3], in [4], in [6] and in assay [7] was inactive. In addition, the compound was called inactive in assay [8], in [9], in assay [10], in assay [11], in assay [12] and in [13]. Moreover, the result in [14], in assay [15], in assay [16], in assay [17], in assay [18] and in assay [19] was inactive. Moreover, the AC50 in [5] is 26.2 µM (active).
With `CCCCNc1ccc(NCCCC)c2c1C(=O)c1ccccc1C2=O`, the outcome in assay [1], in assay [2], in [3], in assay [4], in assay [5] and in assay [6] was inactive. The outcome in assay [7], in [8], in assay [9], in assay [10], in [11] and in [12] was inactive. Besides, the call in assay [13], in assay [14], in [16], in assay [17] and in [19] was inactive.
Consider `Cc1ccc(C2OC[C@@H]3OC(c4ccc(C)cc4)O[C@H]([C@H](O)CO)[C@@H]3O2)cc1` (stereo not given in full), for which the result in assay [1], in [2], in assay [3], in assay [4], in assay [5] and in assay [6] was inactive. The result in assay [7], in assay [8], in [9], in assay [10], in assay [11] and in assay [12] was inactive. Moreover, the call in assay [13], in assay [14], in [15], in assay [16], in [17] and in [18] was inactive. Besides, the outcome in assay [19] was inactive.
`O=Cc1ccc(CO)o1`: the outcome in assay [1], in [2], in assay [3], in assay [4], in [5] and in assay [6] was inactive. The outcome in [7], in [8], in assay [9], in assay [10], in assay [11] and in assay [12] was inactive. The compound was called inactive in [13], in assay [14], in [15], in assay [16], in [17] and in assay [18]. Moreover, the compound was classed as inactive in [19] and in assay [20].

Source of the values: PubChem BioAssay (EPA / NIEHS).
